# Results: PubChem BioAssay (NCI)
# This is part of a sample that, as a whole, favours compounds with a hit. Of some 83,000 tested, about 20% had one in any assay.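 Plates (96-well) were seeded with cells, treated with compound at one concentration, and incubated for 48 hours before percent growth was determined.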 Calls of active or inactive are those of the source. How the source made its calls: active means growth percent below 10; inactive means the rest.
# System: NCI/ADR-RES ovarian
# Experiment: NCI-60 one-dose screen, 48 h (100 = growth as untreated, 0 = no growth, -100 = all killed)
# Details: 10 µM unless noted
row,SMILES,growth
1,COc1ccc2c(c1)OC13Oc4cc(OC)ccc4C=C1CCCCC3=C2,96.9% (inactive)
2,C/C(=N/Nc1nc2ccccc2n1C)c1ccccn1,-7.51% (active)
3,Cc1nc2sc(C(=O)Nc3cccc4ccccc34)c(N)c2cc1C(C)O (centres undefined),-1.67% (active)
4,CCOc1ccc(C2N(c3cc(OC)c(OC)c(OC)c3)C(=O)C2(F)F)cc1 (centres undefined),28.9% (inactive)
5,CCOc1ccccc1C(=O)/C=C/c1cc2ccccc2[nH]c1=O,-4.24% (active)
6,Cc1ccc(C2=N[C@H]3CCC[C@@H]3N(c3ccccc3)C(C(Cl)Cl)=N2)cc1,97.9% (inactive)
7,COc1cc(/C=C/CO)cc(OC)c1O[C@@H]1O[C@H](CO)[C@@H](O)[C@H](O)[C@H]1O,106% (inactive)
8,COc1ccc(C(=S)c2cc(OC)c(OC)c(OC)c2)cc1OC(=O)CCl,7.4% (active)
9,O=C1CCC23OC(c4ccccc4N12)C(O)C(O)C3O (centres undefined),101% (inactive)
10,COc1cc(/C=C/C(=O)c2cccs2)ccc1OCc1ccc(Cl)nc1,69.6% (inactive)
11,O=c1c2ccccc2oc2ccc(OCCCCCN3CCCCCC3)cc12,77.8% (inactive)
12,C=C1C(=O)O[C@H]2[C@H]1CC/C(COC(=O)NCC(=O)Nc1ccc(OC)c(C(N)=O)c1O)=C\CC[C@@]1(C)O[C@@H]21,104% (inactive)
13,COc1ccc(-c2[nH]c3ccccc3c2C=C(C#N)C#N)cc1,-12% (active)
14,COC(=O)/C=C/c1cc(OC(C)=O)c2c(c1)C(C(=O)OC)C(c1ccc(OC(C)=O)c(OC(C)=O)c1)O2 (centres undefined),6.1% (active)
15,Nc1cc(N)c(S(=O)(=O)O)cc1N=Nc1cc([N+](=O)[O-])ccc1O,106% (inactive)
16,CC1CCN(CCCCCOc2ccc3oc4ccccc4c(=O)c3c2)CC1,78.3% (inactive)
17,CCOC(=O)C1=C(C)n2nc(CC#N)c(C#N)c2NC1c1ccc(Cl)cc1 (centres undefined),91.9% (inactive)

row,SMILES,growth
1,Cc1cccc(C)c1NCc1nnc(-c2ccco2)o1,97.3% (inactive)
2,COC(=O)/C=C1\SC(=Nc2cccc(Cl)c2)N(CCc2c[nH]c3ccccc23)C1=O,52.4% (inactive)
3,COc1ccc(C(C)c2cc(OC)c(OC)c(OC)c2)cc1 (centres undefined),13.8% (inactive)
4,CCO/C=N/S(=O)(=O)c1cc2c(cc1Cl)NC=NS2(=O)=O,109% (inactive)
5,COc1ccc([C@H]2[C@@H](F)C(=O)N2c2cc(OC)c(OC)c(OC)c2)cc1F,8.4% (active)
6,Nc1cc(N)nc(SCC(=O)O)n1,104% (inactive)
7,CCOC(=O)NCCc1nc2c([nH]1)c(=O)n(C)c(=O)n2C,99.8% (inactive)
8,CC1(c2ccccc2Cl)NC(=O)NC1=O (centres undefined),96.9% (inactive)
9,C=C1C(=O)O[C@H]2[C@H]1CC/C(COC(=O)n1ccnc1)=C\CC[C@@]1(C)O[C@@H]21,102% (inactive)
10,COc1ccccc1-c1ccc2nc(NC(=O)Nc3cc(C(F)(F)F)cc(C(F)(F)F)c3)sc2c1,5.44% (active)
11,O=C1NC(SCc2ccc(F)cc2)=N/C1=C/c1cccc(OCc2ccc(Cl)cc2)c1,65.8% (inactive)
12,O=C(CCc1nnc2sc(OCc3ccccc3)nn12)c1nc2ccc([N+](=O)[O-])cc2[nH]1,99% (inactive)
13,Cc1nnc(/N=C2\NC(=O)/C(=C/c3ccsc3)S2)s1,94.8% (inactive)
14,Cc1cc(Nc2nc(SCc3ccc(C(=O)Nc4ccc(F)cc4N)cc3)nn3cccc23)n[nH]1,30.2% (inactive)
15,Oc1c(CCl)cc(Cl)cc1Cc1cc(Cl)cc(Cc2cc(Cl)cc(CCl)c2O)c1O,14% (inactive)
16,COc1ccc(C2N(c3cc(OC)c(OC)c(OC)c3)C(=O)C2(F)F)cc1F (centres undefined),32.9% (inactive)
17,COc1cc2c(cc1OC)C(Sc1ccc(Cl)cc1)c1c(nc(N)c(C#N)c1N)O2 (centres undefined),1.5% (active)
